In the supplement of paper PMC6555819 one finds PBM binding z-score data, which are given here for 8 sequences.

Assay in all cases: PBM binding z-score (relative to random genomic background probes); higher = stronger binding; sequences stand for … in GC…GCGATTGACAGCGTAGAATGAAGG
Assay [1] concerns PPARg:RXRa DBDmut IVT, anti-RXR (DBD mutation: RXRa K156A/R161A, NR concentration 270 nM, RXRa partner concentration 90 nM). Summed up:
(§1)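 Scanned fluorescence from custom Agilent 4×180K protein-binding microarrays was regression-normalized. Binding z-scores use random background probes as reference. Ligand-free nuclear receptor dimers were incubated on the arrays for 1 h and detected with antibodies against each partner (one per run).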

Assay [2] relates to PPARg:RXRa IVT, anti-PPARg (NR concentration 270 nM, RXRa partner concentration 90 nM). Summed up:
as §1

The test system of assay [3] is PPARg DBDmut:RXRa IVT, anti-PPARg (DBD mutation: PPARg1 K132A/R137A, NR concentration 270 nM, RXRa partner concentration 90 nM). An outline of the steps: as §1
Assay [4] has as its system PPARg DBDmut IVT, anti-PPARg (DBD mutation: PPARg1 K132A/R137A, NR concentration 270 nM). Summed up:
as §1

Assay [5] concerns PPARg homodimer (NR concentration 180 nM). An outline of the steps:
as §1

Assay [6] relates to PXR:RXRa (NR concentration 270 nM, RXRa partner concentration 90 nM). An outline of the steps: as §1
In assay [7] the test system is PXR homodimer (NR concentration 270 nM). An outline of the steps: as §1
The test system of assay [8] is RARa:RXR (NR concentration 270 nM, RXRa partner concentration 90 nM). Summed up: as §1
Assay [9] concerns RARa homodimer (NR concentration 270 nM). Summed up: as §1
Assay [10] relates to RARb:RXRa (NR concentration 270 nM, RXRa partner concentration 90 nM). An outline of the steps:
as §1

Assay [11] has as its system RARb homodimer (NR concentration 270 nM). Summed up: as §1
In assay [12] the test system is RARg:RXRa (NR concentration 270 nM, RXRa partner concentration 90 nM). An outline of the steps: as §1
The subject of assay [13] is RARg homodimer (NR concentration 270 nM). An outline of the steps: as §1
For assay [14], the system named is RXRa DBDmut IVT, anti-RXR (DBD mutation: RXRa K156A/R161A, NR concentration 90 nM). An outline of the steps: as §1
Assay [15] has as its system RXRa homodimer (NR concentration 180 nM). An outline of the steps: as §1
Assay [16] has as its system THRa:RXRa (NR concentration 90 nM, RXRa partner concentration 90 nM). Summed up:
as §1

Assay [17] has as its system THRa homodimer (NR concentration 90 nM). An outline of the steps: as §1
The test system of assay [18] is VDR homodimer (NR concentration 270 nM). An outline of the steps:
as §1

Take CATACAGGGTCAGCTAGGCTAGAGTAGGGACGGC: the PBM binding z-score in assay [1] is 1.19; in assay [2] it was 2.32; in assay [3], 0.769; in [4] it was 0.0787; in [5] it was 1.21; in assay [6] it was 1.85. In addition, the PBM binding z-score in [7] is -0.333; in assay [8], 2.72; in [9], 0.409; in assay [10] it was 3.96; in assay [11] it was 3.04; in assay [12] it was 4.09. The PBM binding z-score in assay [13] stood at 4.3; in assay [14], 1.33; in [15], 3.94; in assay [16], 2.84; in assay [17], 1.02; in [18], 1.04.

CCTACTGGGCCAAGGTCATTGATCAGTCAAAGCA: the PBM binding z-score in assay [1] was 3.5; in assay [2], 4.5; in assay [3], -0.374; in assay [4], -1.03; in assay [5], 1.27; in assay [6], 3.3. For the same sequence, the PBM binding z-score was 0.534 in [7]; 3.29 in assay [8]; -0.4 in [9]; 3.27 in [10]; 3.43 in assay [11]; 3.59 in [12]. Further, the PBM binding z-score in assay [13] worked out at 2.83; in assay [14], 1.19; in assay [15] it was 3.08; in [16], 3.49; in assay [17], 2.36; in assay [18], 2.15.

As to GCGACTGGGGGAAAGCAGGTTACCATAAGGTTGG, the PBM binding z-score in assay [1] turned out to be 2.14; in [2], 3.37; in assay [3], 1.81; in [4], 2.84; in assay [5], 0.279; in [6], 0.944. The PBM binding z-score is 0.0746 in [7]; 1.14 in assay [8]; -0.282 in assay [9]; 0.616 in assay [10]; 0.976 in assay [11]; 0.585 in assay [12]. Moreover, the PBM binding z-score is 0.39 in assay [13]; 0.147 in assay [14]; 0.696 in assay [15]; 2.25 in assay [16]; 0.613 in assay [17]; 0.229 in [18].

On to CGAACTAGGTCAATGACAGTGAATCTCCGCACGC, for which the PBM binding z-score stood at 7.95 in assay [1]; 7.88 in assay [2]; 1.44 in assay [3]; 0.0144 in assay [4]; 1.11 in assay [5]; 1.01 in assay [6]. The PBM binding z-score came out at 0.0387 in assay [7]; 1.71 in assay [8]; 0.201 in assay [9]; 3.68 in assay [10]; 2.77 in [11]; 3.48 in [12]. Also, the PBM binding z-score was determined as 4.07 in assay [13]; 1.91 in assay [14]; 2.36 in assay [15]; 2.2 in [16]; 0.673 in [17]; 0.425 in assay [18].

For the sequence CCGACTGGGGCATAAGTTTACCATAAGCCAGCCC, the PBM binding z-score is 3.09 in assay [1]; 2.55 in [2]; -0.897 in [3]; -1.31 in [4]; 0.107 in [5]; -0.336 in assay [6]. Besides, the PBM binding z-score in assay [7] is -0.547; in [8], -0.262; in [9], -0.566; in assay [10] it was 0.68; in [11], 0.519; in assay [12] it was 0.0613. Moreover, the PBM binding z-score in assay [13] is 0.233; in assay [14], 0.17; in assay [15] it was -0.0212; in [16], -0.345; in [17], -0.433; in assay [18], -0.134.

As for GGAACGAGGGCAAAGTTGATAACATCTGTCGACG, the PBM binding z-score stood at 3.83 in [1]; 4.15 in assay [2]; 0.399 in assay [3]; 0.51 in assay [4]; 1.5 in [5]; 1.23 in [6]. Besides, the PBM binding z-score in [7] was determined as 0.336; in [8] it was 1.49; in assay [9], 0.102; in assay [10], 2.25; in assay [11], 1.21; in assay [12], 2.19. Further, the PBM binding z-score in [13] is 1.97; in assay [14], 2.93; in assay [15], 1.93; in [16], 1.27; in [17] it was -0.123; in [18] it was 1.42.

Turning to CGAACGAGGGCATGAGTTAATAGCAAATGCCGAT, the PBM binding z-score in assay [1] is 2.98; in assay [2], 2.1; in [3], -0.0604; in assay [4] it was 0.0299; in [5], -0.39; in [6], 0.548. In addition, the PBM binding z-score in assay [7] was 0.0291; in assay [8], 0.254; in [9], -0.352; in assay [10] it was 1.89; in assay [11], 0.53; in assay [12], 1.2. The PBM binding z-score in assay [13] was 1.61; in assay [14] it was 2.14; in assay [15], 0.895; in [16], 1.13; in [17] it was -0.42; in assay [18] it was 1.02.

Consider AGAATGAGGTGACCAAAGATCAGGGAAACGCTTG, for which the PBM binding z-score in assay [1] was determined as 4.37; in [2], 4.21; in [3], 0.497; in [4], 0.08; in [5], 0.216; in assay [6], 0.534. Besides, the PBM binding z-score in assay [7] was -0.16; in assay [8], 0.899; in [9], -0.253; in [10] it was 1.3; in assay [11], 0.672; in assay [12], 1.06. The PBM binding z-score in [13] is 1.01; in [14], -0.266; in assay [15] it was 1.51; in assay [16] it was 2.53; in assay [17] it was 0.878; in assay [18], -0.347.
